Holding throughout (test): Euclidean distance of Cell Painting phenotypic profile (signed KS, 77 features) to DMSO centroid (dimensionless distance); 5 or 10 uM (library dependent); higher = stronger phenotypic change vs DMSO (phenoactivity)
Holding throughout (conditions): 48 h

One experiment deals with 786-O. The method, boiled down:
(§1)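 At 10 or 5 uM, as set by the library, and 0.1% DMSO final, compounds were applied for 48 h to five cancer lines and one healthy fibroblast line. Stained cells were imaged confocally at 20X in 9 fields per well, and Harmony extracted 77 features scored as signed Kolmogorov-Smirnov statistics against vehicle wells on the same plate. Profiles underwent plate-position correction, correlation weighting and replicate averaging at the top dose. Phenoactivity is the Euclidean distance from each such profile to the median vehicle profile.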

For the next experiment, the system named is A549. The method, boiled down:
as §1

The subject of the next experiment is DU145. The method, boiled down: as §1
For another experiment, the system named is FB. The method, boiled down:
as §1

The subject of another experiment is HEPG2. Put shortly:
as §1

The next experiment deals with OVCAR4. The method, boiled down:
as §1

For `CCN(CC)CC#CCOC(=O)C(O)(c1ccccc1)C1CCCCC1` (centres undefined) [Oxybutynin], the Euclidean distance in the experiment on 786-O was 0.749; with A549 it was 0.615; in the experiment on DU145, 1.19; in the experiment with FB it was 0.788; in the experiment on HEPG2, 1.25; with OVCAR4 it was 0.913.

Consider `Cc1cc(NS(=O)(=O)c2ccc(N)cc2)no1` [Sulfamethoxazole sodium], for which the Euclidean distance in the experiment on 786-O came out at 1.09; with A549 it was 0.64; in the experiment on DU145, 1.01; in the experiment with FB, 0.902; in the experiment on HEPG2 it was 0.561; in the experiment on OVCAR4, 1.28.

On to `CC(C)NCC(O)COc1ccc(CC(N)=O)cc1` (centres undefined) [Atenolol], for which the Euclidean distance in the experiment on 786-O turned out to be 1.33; in the experiment on A549, 0.613; in the experiment with DU145, 0.819; with FB, 0.889; in the experiment with HEPG2, 1.22; in the experiment on OVCAR4, 0.667.

For the compound `CCCCC[C@H](O)/C=C/[C@H]1[C@H](O)CC(=O)[C@@H]1CCCCCCC(=O)O` [Alprostadil], the Euclidean distance with 786-O amounted to 1.36; in the experiment on A549, 0.929; in the experiment on DU145, 0.936; with FB, 1.16; in the experiment with HEPG2, 0.927; in the experiment with OVCAR4 it was 1.2.

With `N[C@@H](CSCCCO)C(=O)O` [Fudosteine], the Euclidean distance in the experiment with 786-O was found to be 1.5; in the experiment on A549 it was 1.77; in the experiment with DU145, 0.71; with FB, 1.34; with HEPG2, 0.516; with OVCAR4, 1.3.

Regarding `COc1cc2c(cc1OC)-c1cc3ccc(OC)c(OC)c3c[n+]1CC2` [Palmatine], the Euclidean distance in the experiment with 786-O amounted to 0.525; in the experiment on A549, 0.996; in the experiment on DU145, 0.565; with FB it was 0.73; in the experiment with HEPG2 it was 1.18; in the experiment on OVCAR4, 0.631.

Turning to `N[C@H]1CONC1=O` [L-Cycloserine], the Euclidean distance in the experiment with 786-O amounted to 0.838; in the experiment on A549, 0.531; in the experiment on DU145, 1.03; in the experiment with FB, 1.02; with HEPG2, 0.788; in the experiment with OVCAR4 it was 1.56.

As for `COc1cc(OC)c(/C=C/S(=O)(=O)Cc2ccc(OC)c(NCC(=O)O)c2)c(OC)c1`, the Euclidean distance came out at 2.84 in the experiment on 786-O; 2.83 in the experiment with A549; 4.64 with DU145; 3.03 in the experiment on FB; 3.6 in the experiment on HEPG2; 2.72 in the experiment on OVCAR4.

Regarding `CC(C)CCN1c2nc(Nc3cc(F)c(O)c(F)c3)ncc2N(C)C(=O)C1C` (centres undefined), the Euclidean distance was 1.38 in the experiment with 786-O; 1.84 with A549; 2.16 with DU145; 1.49 in the experiment on FB; 0.771 in the experiment with HEPG2; 2.61 in the experiment with OVCAR4.

Consider `Cc1cc(CN2CCN(c3c(Br)cnc4nc(-c5ccc(N6CCN(C)CC6)cc5)[nH]c34)CC2)no1`, for which the Euclidean distance in the experiment with 786-O was found to be 1.51; in the experiment on A549 it was 1.27; in the experiment on DU145, 1.12; in the experiment with FB it was 0.806; with HEPG2, 1.67; with OVCAR4 it was 1.25.

As to `O=C1OC2(c3ccc(O)cc3Oc3cc(O)ccc32)c2ccccc21` [Fluorescein], the Euclidean distance was found to be 0.775 in the experiment with 786-O; 0.447 with A549; 0.83 in the experiment on DU145; 0.881 with FB; 1.12 in the experiment on HEPG2; 1.27 in the experiment on OVCAR4.

Turning to `COc1cc2ncnc(Oc3cccc(NC(=O)Nc4cc(C(C)(C)C(F)(F)F)on4)c3)c2cc1OC`, the Euclidean distance was found to be 0.889 in the experiment on 786-O; 2.41 with A549; 1.19 with DU145; 1.02 in the experiment with FB; 0.923 in the experiment with HEPG2; 1.88 in the experiment with OVCAR4.

On to `N=C(N)c1ccc(OCCCCCOc2ccc(C(=N)N)cc2)cc1` [Pentamidine], for which the Euclidean distance with 786-O amounted to 1.54; in the experiment with A549, 2.11; in the experiment with DU145, 1.64; in the experiment on FB it was 0.958; with HEPG2, 2.12; in the experiment with OVCAR4, 1.65.

Turning to `NC(=O)c1cc[n+](CC2=C(C(=O)O)N3C(=O)[C@@H](NC(=O)[C@@H](c4ccccc4)S(=O)(=O)[O-])[C@H]3SC2)cc1` [Cefsulodin sodium], the Euclidean distance in the experiment with 786-O amounted to 1.11; in the experiment with A549 it was 0.966; with DU145, 1.58; in the experiment on FB it was 1.06; in the experiment on HEPG2 it was 0.633; with OVCAR4, 1.15.

Take `Cc1cc(O)c2c(c1)C(=O)c1cccc(O)c1C2=O` [Chrysophanic Acid]: the Euclidean distance in the experiment with 786-O is 1.36; in the experiment with A549 it was 0.646; in the experiment with DU145 it was 1.3; in the experiment on FB, 1.64; in the experiment with HEPG2 it was 1.34; in the experiment with OVCAR4 it was 1.43.

Take `COc1ccc(NS(=O)(=O)c2sc3ccc(Cl)cc3c2C)cc1N1CCNCC1`: the Euclidean distance in the experiment with 786-O was 2.31; in the experiment with A549 it was 1.39; with DU145, 1.12; with FB it was 1.13; with HEPG2, 1.35; in the experiment on OVCAR4, 1.29.

With `NC(=O)c1ccc(N(C(N)=O)c2c(F)cccc2F)nc1-c1ccc(F)cc1F`, the Euclidean distance with 786-O is 1.24; with A549, 1.16; with DU145 it was 1.41; in the experiment on FB, 1.37; in the experiment with HEPG2, 0.723; in the experiment with OVCAR4, 1.18.

As for `CCN[C@H]1CN(CCCOC)S(=O)(=O)c2sc(S(N)(=O)=O)cc21` [Brinzolamide], the Euclidean distance in the experiment on 786-O is 1.5; in the experiment on A549, 1.1; in the experiment on DU145, 1.06; with FB, 1.48; in the experiment with HEPG2, 0.663; with OVCAR4 it was 2.07.

For the compound `CC(C(=O)O)c1ccc2c(c1)[nH]c1ccc(Cl)cc12` (centres undefined) [Carprofen], the Euclidean distance is 1.08 with 786-O; 0.684 in the experiment on A549; 0.84 in the experiment on DU145; 1.38 with FB; 0.421 in the experiment with HEPG2; 1.11 with OVCAR4.

Consider `C[C@@](Cc1ccc(O)c(O)c1)(NN)C(=O)O` [Carbidopa], for which the Euclidean distance stood at 1.38 with 786-O; 1.06 in the experiment on A549; 0.985 in the experiment with DU145; 1.1 in the experiment on FB; 0.878 with HEPG2; 1.05 with OVCAR4.

Turning to `CC(C)N1CCN(c2ccc(Nc3ncc4cc5n(c4n3)C3(CCCCC3)CNC5=O)nc2)CC1`, the Euclidean distance in the experiment with 786-O is 3.19; in the experiment with A549, 1.63; in the experiment with DU145, 2.41; with FB it was 3.71; in the experiment with HEPG2, 2.1; with OVCAR4, 2.34.

For the compound `CN(C)Cc1ccc(S(=O)(=O)n2ccc(/C=C/C(=O)NO)c2)cc1` [Resminostat], the Euclidean distance in the experiment on 786-O is 2.67; with A549, 2.99; with DU145 it was 2.58; in the experiment with FB, 3.52; with HEPG2 it was 2.9; in the experiment on OVCAR4, 2.81.

Turning to `COC(=O)c1ccccc1O` [Methyl salicylate], the Euclidean distance stood at 0.625 in the experiment on 786-O; 0.514 in the experiment on A549; 0.585 with DU145; 0.713 in the experiment on FB; 0.768 in the experiment with HEPG2; 0.636 in the experiment with OVCAR4.

As to `CSCCNc1nc(SCCC(F)(F)F)nc2c1ncn2[C@@H]1O[C@H](COP(=O)(O)OP(=O)(O)C(Cl)(Cl)P(=O)(O)O)[C@@H](O)[C@H]1O` [Cangrelor Tetrasodium], the Euclidean distance with 786-O worked out at 1.09; with A549 it was 1.07; in the experiment with DU145, 0.563; in the experiment with FB, 1.25; in the experiment with HEPG2, 0.767; with OVCAR4 it was 0.58.

(Values after the supplement of paper PMC10127200.)
